Data: the supplement of paper PMC13380429

Tested on: Vero E6 infected with SARS-CoV-2
Assay: inhibition of SARS-CoV-2 cytopathic effect; higher = more antiviral protection, active = above 15
Conditions: 48 h

Measured: inhibition of SARS-CoV-2 cytopathic effect

NCCc1c[nH]c2ccc(O)cc12 [serotonin]
inactive: 1 nM -0.73% | 8.33 nM -0.57% | 100 nM 2.41% | 833.33 nM 2.28% | 10000 nM 0.37%

C=C(C)[C@@H]1CC[C@]2(CO)CC[C@]3(C)[C@H](CC[C@@H]4[C@@]5(C)CC[C@H](O)C(C)(C)[C@@H]5CC[C@]43C)[C@@H]12
inactive: 1 nM -5.94% | 8.33 nM -10.1% | 100 nM -7.13% | 833.33 nM -9.2% | 10000 nM -12.6%

C[C@H]1C[C@@H]2[C@H]([C@@H](O)C[C@@]3(C)[C@H]2CC[C@]3(O)C(=O)CO)[C@@]2(C)C=CC(=O)C=C12 [methylprednisolone]
inactive: 1 nM 0.61% | 8.33 nM 3.49% | 100 nM -1.8% | 833.33 nM 0.94% | 10000 nM 0.36%

CC(SC(=O)c1cccs1)C(=O)NCC(=O)O (stereo not given) [stepronin]
inactive: 1 nM 2.01% | 8.33 nM -0.48% | 100 nM 1.48% | 833.33 nM 0.5% | 10000 nM -1.74%

COCCNC(=O)COc1ccc(OCCNC[C@H](O)COc2ccccc2)cc1
inactive: 1 nM 0.49% | 8.33 nM 1.84% | 100 nM -1.53% | 833.33 nM -1.02% | 10000 nM -6.62%

CC[N+](CC)(CC)CCOc1ccc(/C=C/c2ccccc2)cc1
inactive: 1 nM -0.65% | 8.33 nM 1.39% | 100 nM 2.2% | 833.33 nM 1.89% | 10000 nM 7.99%

CCNCc1cc(C(C)(C)C)c(O)c(C(C)(C)C)c1
inactive: 1 nM 1.75% | 8.33 nM -0.5% | 100 nM 1.78% | 833.33 nM 0.46% | 10000 nM 1.14%

O=C(O)c1ccccc1O [salicylic-acid]
inactive: 1 nM 1.59% | 8.33 nM -5.54% | 100 nM -2.37% | 833.33 nM 0.26% | 10000 nM 1.57%

CCN(CC)CC#CCOC(=O)C(O)(c1ccccc1)C1CCCCC1 (stereo not given) [oxybutynin]
inactive: 1 nM -1.83% | 8.33 nM -0.13% | 100 nM -0.11% | 833.33 nM 0.84% | 10000 nM 8.9%

CNC(=O)c1ccc2cc([C@@]3(O)CCn4cncc43)ccc2c1 [orteronel]
inactive: 1 nM 3.23% | 8.33 nM 3.01% | 100 nM 4.35% | 833.33 nM 3.1% | 10000 nM 2.53%

CCC[C@H](N[C@H]1CCc2cc(F)cc(F)c2C1)C(=O)Nc1cn(C(C)(C)CNCC(C)(C)C)cn1
inactive: 1 nM 2.54% | 8.33 nM -2.77% | 100 nM -1.3% | 833.33 nM -9.66% | 10000 nM -10.1%

Clc1cccc(Cl)c1NC1=NCCN1 [clonidine]
inactive: 1 nM -0.43% | 8.33 nM -2.8% | 100 nM -3.01% | 833.33 nM 0.52% | 10000 nM -5.58%

CC(=O)N[C@@H](CCC(N)=O)C(=O)O [aceglutamide]
inactive: 1 nM 1.69% | 8.33 nM 3.16% | 100 nM 6.3% | 833.33 nM 1.78% | 10000 nM -5.34%
